Measured values published in PubChem BioAssay (NCI).
Values joined by “and” are separate entries in the source; they are usually repeats but may differ in a detail not shown here. Equal entries are not always repeated. Compounds without any hit were thinned out: in the full panel of roughly 83,000, 20% have a hit.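 Growth was measured after 48 h exposure to one concentration of compound in 96-well plates. Values under 10 count as active.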 Unmarked numbers belong to inactive results. Active and inactive are the calls of the source.

system: MDA-MB-468 breast; assay: NCI-60 one-dose screen, 48 h (100 = growth as untreated, 0 = no growth, -100 = all killed); conditions: 10 µM unless noted

`CC1(C)CC[C@]2(C(=O)N3CCOCC3)CC[C@]3(C)C(=CC[C@@H]4[C@@]5(C)C/C(=C/c6ccncc6)C(=O)C(C)(C)[C@@H]5CC[C@]43C)[C@@H]2C1` was tested. Which growth did it give?
The growth was 3.46% (active).

How did the growth turn out when `O=C(NCCNCCO)c1cc([N+](=O)[O-])cc([N+](=O)[O-])c1O` was run?
The growth was 103%.

Which growth does the source give for `c1cncc(-c2nc3ccccc3[nH]2)c1` here?
The growth was 102%.

How did the growth turn out when `CC(C)(C)n1cc(-c2ccnc(NCCNS(=O)(=O)c3cccc(F)c3)c2)c(-c2ccccc2)n1` was run?
Its growth is 62.8%.

How did the growth turn out when `Clc1cccc(/C=N/Nc2nc(N/N=C/c3cccc(Cl)c3)nc(N3CCOCC3)n2)c1` was run?
The growth was 30.8%.

`COc1cc(OC)cc(C(=O)Nc2cnc(Nc3ccc(N4CCOCC4)nc3)nc2Oc2ccc(C(F)(F)F)cc2)c1` was tested. Which growth did it give?
The growth was 81.1%.

`CCc1c(CC(=O)O)c2cc(C)ccc2n1Cc1ccc(Cl)cc1` was tested. Which growth did it give?
Its growth is 95.3% and 94.5%.

Which growth does the source give for `CNC(=O)c1cc(Oc2ccc3nc(Nc4ccc(Cl)c(C(F)(F)F)c4)ccc3c2)ccn1` here?
Its growth is 45.3%.

With `C[C@]1(CO)C[C@@H](O)C[C@]2(C)[C@@H]1CC[C@@]13C[C@@H]4[C@@H](C[C@H]12)[C@]4(C)C3` as the molecule, how does the growth read?
The growth was 113%.

Which growth does the source give for `COc1ccc(S(=O)(=O)N2CCCCC2)cc1NC(=O)c1[nH]c(C)c2c1CCCCC2=O` here?
The growth was -2.19% (active).

How did the growth turn out when `NC(=O)c1c(NC(=O)c2cccc(C(F)(F)F)c2F)sc2c1CCC(=O)C2` was run?
The growth was -1.45% (active).

For `COc1ccc2c(c1)Oc1nc(N)c(C#N)c(N)c1C2Sc1ccc(O)cc1` (stereo not given), which growth is on record?
Its growth is 18.8%.

Which growth does the source give for `ClCc1c(Cl)c(Cl)c(Cl)c(CCl)c1Cl` here?
Its growth is -74% (active).

`O=C(Nc1ccccc1S)c1ccccc1` was tested. Which growth did it give?
Its growth is 115%.

`Nc1ncnc2c1ncn2C1OC(COC(c2ccccc2)(c2ccccc2)c2ccccc2)C(O)C1O` (stereo not given) was tested. Which growth did it give?
The growth was 89%.

`COCCOCCCl` was tested. Which growth did it give?
Its growth is 102%.

How did the growth turn out when `C=C(C)[C@@H]1CC[C@]2(C(=O)O)CC[C@]3(C)[C@H](CC[C@@H]4[C@@]5(C)C[C@@H](CC#Cc6ccc(C(C)=O)s6)[C@H](O)C(C)(C)[C@@H]5CC[C@]43C)[C@@H]12` was run?
The growth was 63.4%.

With `COc1ccc(N=C(c2ccccc2)C2C(=O)c3ccccc3C2=O)cc1` as the molecule, how does the growth read?
Its growth is 72.5%.

Which growth does the source give for `COc1cc(-c2nc3ccccc3[nH]2)ccc1OCC(=O)N=Nc1c(O)[nH]c2ccc(Cl)cc12` here?
Its growth is -78.9% (active).

With `Cn1cc(-c2ccc3c(c2)ncn3-c2ccc(CC(=O)Nc3cc(C(C)(C)C)on3)cc2)cn1` as the molecule, how does the growth read?
The growth was 35.5%.

`Nc1c(C(=O)Nc2cccc(F)c2)sc2nc3c(cc12)C(=O)CCC3` was tested. Which growth did it give?
Its growth is 33.2%.

How did the growth turn out when `C=C1C(=O)O[C@H]2[C@H]1CC/C(C=Nc1c(N)cc(C(F)(F)F)cc1C(F)(F)F)=C\CC[C@@]1(C)O[C@@H]21` was run?
Its growth is -58.1% (active).

With `CCCCCCCCCCCCCCCc1cc(O)ccc1[N+](=O)[O-]` as the molecule, how does the growth read?
The growth was 111%.

How did the growth turn out when `Cc1c(Cl)cc(-n2c(=O)c3ccccc3c3ccccc3c2=O)cc1Cl` was run?
Its growth is 128%.

How did the growth turn out when `C[C@H]1OC(=O)/C=C/[C@@H](O)[C@@H](O)CCCCCCCC[C@@H]1O` was run?
Its growth is 97.2%.

With `COc1cc(C2C3=C(COC3=O)N(CCO)c3cc4c(cc32)OCO4)cc(OC)c1O` (stereo not given) as the molecule, how does the growth read?
Its growth is -35.5% (active).

With `CCOC(=O)N1CCN(S(=O)(=O)c2oc(-c3ccc(Cl)cc3)nc2C#N)CC1` as the molecule, how does the growth read?
The growth was 86.5%.

For `COc1ccc(C/C(C)=C(/c2ccc(OCCN3CCCC3)cc2)c2ccc(OC(=O)NCc3ccccc3)cc2)cc1`, which growth is on record?
The growth was 78.9%.

`CNC(=O)c1cnc(C)nc1-c1cc(C(C)(C)C)c(O)c(C(C)(C)C)c1` was tested. Which growth did it give?
Its growth is 97.4%.

For `O=C(Nc1ccccc1)c1ccco1`, which growth is on record?
The growth was 103%.

`COc1cc2c(c(OC)c1OC)C(=O)CC(c1cccc(C(=O)Nc3ccccc3Br)c1)O2` (stereo not given) was tested. Which growth did it give?
Its growth is 79.1%.

`O=C1NC(=O)C(Cc2ccccc2)(Cc2ccccc2)N1` was tested. Which growth did it give?
Its growth is 104%.

How did the growth turn out when `O=C1OC(C(O)C(O)CO)C(O)=C1O` (stereo not given) was run?
The growth was 88.7% and 117%.

Which growth does the source give for `O=C(Nc1ncc(Cc2ccccc2Cl)s1)c1cccs1` here?
The growth was 33.6%.

For `CCOC(=O)C1=C(C)n2nc(CC#N)c(C#N)c2NC1c1ccc(Cl)cc1` (stereo not given), which growth is on record?
Its growth is 117%.

How did the growth turn out when `Cn1cc(-c2csc(-c3cn(C(=O)OC(C)(C)C)c4ccc(Br)cc34)n2)c2ccnc(Cl)c21` was run?
The growth was 5.4% (active).

How did the growth turn out when `CCc1nnc(NC(=O)c2cc(-c3ccc(Cl)cc3Cl)oc2C)s1` was run?
Its growth is 94%.

How did the growth turn out when `CC1=CC2c3oc(-c4ccccc4)c(C(=O)c4ccccc4)c3CNC2C=C1` (stereo not given) was run?
Its growth is 97.7%.

How did the growth turn out when `Cc1cccc(N=Nc2cccc(C)c2)c1` was run?
The growth was 108%.

`Cc1cc(C)c2sc(=O)n(Cc3nnc(SCCC(=O)O)o3)c2n1` was tested. Which growth did it give?
Its growth is 110%.
